# According to the supplement of paper PMC12645437, “Orthogonal IMiD-Degron Pairs Induce Selective Protein Degradation in Cells” (ACS Chemical Biology, 2025):
# Whole data set: some 8,300 sequences, median “log2 fold change of degron read counts, EGFP-low vs EGFP+ sorted cells (limma voom), compound-induced degradation” near -1.1, cut for the highest 2% near 3.2. The list comes from a sample in which the highest values are over-represented; it also holds similar and randomly drawn sequences.
# T1: CRBN, Q96SW2
# T1 chain: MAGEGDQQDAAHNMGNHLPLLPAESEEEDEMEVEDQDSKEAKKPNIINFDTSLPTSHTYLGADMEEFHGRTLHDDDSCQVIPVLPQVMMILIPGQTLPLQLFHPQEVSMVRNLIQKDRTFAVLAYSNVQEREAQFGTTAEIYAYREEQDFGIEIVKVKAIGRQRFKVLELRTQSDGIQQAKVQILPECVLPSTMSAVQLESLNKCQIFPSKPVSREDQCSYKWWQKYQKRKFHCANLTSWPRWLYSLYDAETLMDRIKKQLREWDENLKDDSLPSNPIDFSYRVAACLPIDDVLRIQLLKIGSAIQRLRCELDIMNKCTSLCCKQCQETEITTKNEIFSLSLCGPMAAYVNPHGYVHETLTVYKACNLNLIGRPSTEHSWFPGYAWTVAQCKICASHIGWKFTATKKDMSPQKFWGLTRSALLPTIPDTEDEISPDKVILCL
# Target: T1, CRBN, Q96SW2
# Assay: log2 fold change of degron read counts, EGFP-low vs EGFP+ sorted cells (limma voom), compound-induced degradation; higher = more compound-induced degradation of the degron-EGFP fusion; degrons are variants of IKZF1/3 zinc finger 2; compound dose not given here
# Conditions: Jurkat, 18 h
# [1] = compound: compound 19 (5-tert-butyl-thalidomide)
# [2] = compound: compound 22 (5-morpholino-thalidomide)
# [3] = compound: compound 33 (diphenyl IMiD analogue)
# 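Note: pooled lentiviral library of zinc finger degron-EGFP fusions in mCherry-positive Jurkat cells, FACS-sorted after compound exposure, with degron abundance counted by next-generation sequencing.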
Sequence,log2 fold change of degron read counts [1],log2 fold change of degron read counts [2],log2 fold change of degron read counts [3],log2 fold change of degron read counts (compound: thalidomide)
"FVCPICGRLFTQKGNLLRHIKL [46F_47V_49P_50I_52G_53R_54L_55F_67L_, Q9UKT9]",-1.24,-0.36,0.85,1.08
"LVCNQCGFKCTQKGNLLRHIKL [46L_47V_49N_50Q_52G_53F_54K_55C_67L_, Q9UKT9]",-2.22,-2.27,-2.4,-0.986
"FFCSVCGHHFTQKGNLLRHIKL [46F_47F_49S_50V_52G_53H_54H_55F_67L_, Q9UKT9]",-2.1,-2.74,-2.17,-1.83
"FCCNQCGHNFTQKGNLLRHIKL [46F_47C_49N_50Q_52G_53H_54N_55F_67L_, Q9UKT9]",-2.54,-3.15,-2.94,-2.37
"FHCPVCGAMFTQKGNLLRHIKL [46F_47H_49P_50V_52G_53A_54M_55F_67L_, Q9UKT9]",1.4,1.46,1.42,-0.0518
"FYCNQCGRRFTQKGNLLRHIKL [46F_47Y_49N_50Q_52G_53R_54R_55F_67L_, Q9UKT9]",-2.62,-2.54,-2.6,-2.29
"LFCPICGFVCTQKGNLLRHIKL [46L_47F_49P_50I_52G_53F_54V_55C_67L_, Q9UKT9]",3.02,2.99,1.66,1.45
"FLCNVCGAQFTQKGNLLRHIKL [46F_47L_49N_50V_52G_53A_54Q_55F_67L_, Q9UKT9]",-2.31,-2.24,-0.00793,-0.809
"FVCPVCGALFTQKGNLLRHIKL [46F_47V_49P_50V_52G_53A_54L_55F_67L_, Q9UKT9]",-1.75,0.353,1.26,0.951
"FLCPVCGARFTQKGNLLRHIKL [46F_47L_49P_50V_52G_53A_54R_55F_67L_, Q9UKT9]",-0.179,-0.342,0.651,1.68
"FKCPVCGARFTQKGNLLRHIKL [46F_47K_49P_50V_52G_53A_54R_55F_67L_, Q9UKT9]",-1.78,-2.92,-2.71,-1.48
"FRCPVCGARFTQKGNLLRHIKL [46F_47R_49P_50V_52G_53A_54R_55F_67L_, Q9UKT9]",-1.26,-1.08,-0.255,0.153
"FFCPVCGALFTQKGNLLRHIKL [46F_47F_49P_50V_52G_53A_54L_55F_67L_, Q9UKT9]",1.62,1.64,1.45,0.0806
"FWCPVCGARFTQKGNLLRHIKL [46F_47W_49P_50V_52G_53A_54R_55F_67L_, Q9UKT9]",2.67,3.51,1.2,1.26
"FQCPVCGALFTQKGNLLRHIKL [46F_47Q_49P_50V_52G_53A_54L_55F_67L_, Q9UKT9]",-1.05,1.65,1.66,3.5
"FTCPVCGARFTQKGNLLRHIKL [46F_47T_49P_50V_52G_53A_54R_55F_67L_, Q9UKT9]",0.934,2.59,1.76,2.95
"FGCPVCGARFTQKGNLLRHIKL [46F_47G_49P_50V_52G_53A_54R_55F_67L_, Q9UKT9]",3.6,2.1,-0.116,1.03

Sequence,log2 fold change of degron read counts [1],log2 fold change of degron read counts [2],log2 fold change of degron read counts [3],log2 fold change of degron read counts (compound: thalidomide)
"FQCPVCGADFTQKGNLLRHIKL [46F_47Q_49P_50V_52G_53A_54D_55F_67L_, Q9UKT9]",-0.246,1.22,2.37,3.4
"FVCPVCGADFTQKGNLLRHIKL [46F_47V_49P_50V_52G_53A_54D_55F_67L_, Q9UKT9]",-0.973,0.651,1,1.76
"FCCPVCGADFTQKGNLLRHIKL [46F_47C_49P_50V_52G_53A_54D_55F_67L_, Q9UKT9]",0.844,0.509,1.45,0.741
"FFCNVCGAYFTQKGNLLRHIKL [46F_47F_49N_50V_52G_53A_54Y_55F_67L_, Q9UKT9]",-0.163,0.227,0.144,-1.05
"FMCEICGRNFTQKGNLLRHIKL [46F_47M_49E_50I_52G_53R_54N_55F_67L_, Q9UKT9]",-2.42,-2.71,-0.582,-1.02
"FFCSVCGHWFTQKGNLLRHIKL [46F_47F_49S_50V_52G_53H_54W_55F_67L_, Q9UKT9]",-1.15,-1.58,-1.38,-1.26
"FTCPICGHLFTQKGNLLRHIKL [46F_47T_49P_50I_52G_53H_54L_55F_67L_, Q9UKT9]",-2.23,-2.6,-1.44,-1.57
"FACPVCGARFTQKGNLLRHIKL [46F_47A_49P_50V_52G_53A_54R_55F_67L_, Q9UKT9]",3.49,2.28,-0.0911,1.06
"FCCPVCGARFTQKGNLLRHIKL [46F_47C_49P_50V_52G_53A_54R_55F_67L_, Q9UKT9]",2.31,2.41,1.79,2.26
"FHCPVCGARFTQKGNLLRHIKL [46F_47H_49P_50V_52G_53A_54R_55F_67L_, Q9UKT9]",1.99,2.23,0.971,0.937
"FDCPVCGARFTQKGNLLRHIKL [46F_47D_49P_50V_52G_53A_54R_55F_67L_, Q9UKT9]",3.12,1.66,1.4,2.71
"FVCPVCGARFTQKGNLLRHIKL [46F_47V_49P_50V_52G_53A_54R_55F_67L_, Q9UKT9]",0.0453,2.18,0.744,2.8
"FQCPVCGARFTQKGNLLRHIKL [46F_47Q_49P_50V_52G_53A_54R_55F_67L_, Q9UKT9]",-0.395,2.27,1.08,3.63
"FECPVCGARFTQKGNLLRHIKL [46F_47E_49P_50V_52G_53A_54R_55F_67L_, Q9UKT9]",0.67,-0.349,1.42,2.94
"FFCPVCGARFTQKGNLLRHIKL [46F_47F_49P_50V_52G_53A_54R_55F_67L_, Q9UKT9]",3.35,3.29,1.72,1.35
"FMCPVCGARFTQKGNLLRHIKL [46F_47M_49P_50V_52G_53A_54R_55F_67L_, Q9UKT9]",-0.509,0.0794,1.25,0.719
